To fix the notation:
B1: PhoQ; a variant is named by its letters at X, in order, P23837 (parent)
chain: MKKLLRLFFPLSLRVRFLLATAAVVLVLSLAYGMVALIGYSVSFDKTTFRLLRGESNLFYTLAKWENNKLHVELPENIDKQSPTMTLIYDENGQLLWAQRDVPWLMKMIQPDWLKSNGFHEIEADVNDTSLLLSGDHSIQQQLQEVREDDDDAEMTHSVAVNVYPATSRMPKLTIVVVDTIPVELKSSYMVWSWFIYVLSANLLLVIPLLWVAAWWSLRPIEALAKEVRELEEHNRELLNPATTRELTSLVRNLNRLLKSERERYDKYRTTLTDLTHSLKTPLXXLQXXLRSLRSEKMSVSDAEPVMLEQISRISQQIGYYLHRASMRGGTLLSRELHPVAPLLDNLTSALNKVYQRKGVNISLDISPEISFVGEQNDFVEVMGNVLDNACKYCLEFVEISARQTDEHLYIVVEDDGPGIPLSKREVIFDRGQRVDTLRPGQGVGLAVAREITEQYEGKIVAGESMLGGARMEVIFGRQHSAPKDE

The full ranking holds about 140,000 sequences; the median of “enrichment ratio after two sorts for PhoP signalling” is about 0, and the highest 2% start at about 11. The list comes from a sample in which the highest values are over-represented; it also holds similar and randomly drawn sequences.

Variants of B1 are the subject of this experiment. Briefly: enrichment ratio after two sorts for PhoP signalling (ratio (wild type AVST 3.29)); higher = more functional. The note with it: with PhoP (E. coli).
As to VLTL, the enrichment ratio stood at 3.19. The same measure for ITTL: 0.464; for FLTL: 0.273. Regarding SETL, the enrichment ratio came to 14.8. For the variant NETL, the enrichment ratio was ≤ 0.25. The same measure for YTTL: 3.18; for QETL: ≤ 0.25. The same measure for TLTL: 14.1; for STTL: 16.6. MHRQ: the enrichment ratio is ≤ 0.25. The same measure for GSPC: ≤ 0.25; for QHLF: ≤ 0.25; for RLFC: ≤ 0.25. For NYDD, the enrichment ratio was ≤ 0.25. The same measure for RDCN: ≤ 0.25; for EACS: ≤ 0.25; for MLAN: ≤ 0.25. With MCYQ, the enrichment ratio was 17.2. Regarding MLYD, the enrichment ratio is ≤ 0.25. The same measure for MEYQ: ≤ 0.25; for NCYQ: ≤ 0.25; for MLYQ: 18.8. As to KCYQ, the enrichment ratio was ≤ 0.25. Consider MADQ, for which the enrichment ratio was ≤ 0.25. With VHFE, the enrichment ratio is ≤ 0.25. The same measure for ESLL: 0.525; for ELNQ: ≤ 0.25.

On to MNMI, for which the enrichment ratio amounted to 4.

Turning to GGML, the enrichment ratio came to 15.7. In the case of LNML, the enrichment ratio was found to be 2.48. The same measure for YNNL: ≤ 0.25; for GNML: 12.2. Take VGML: the enrichment ratio was 8.33. Regarding MNML, the enrichment ratio is 24.9. The same measure for GQML: 7.95. For the variant TNML, the enrichment ratio came to 1.41.

GIML: the enrichment ratio turned out to be 8.24. Turning to YNSK, the enrichment ratio was ≤ 0.25. The same measure for YNML: 13.9; for SKFF: ≤ 0.25; for ALTN: 7.81.

With SRAG, the enrichment ratio is ≤ 0.25.

As for IRNN, the enrichment ratio is ≤ 0.25. With KMTD, the enrichment ratio is ≤ 0.25. The same measure for DIIE: ≤ 0.25; for HEPC: ≤ 0.25.

Consider YNTI, for which the enrichment ratio was ≤ 0.25. As for GRQY, the enrichment ratio is ≤ 0.25. The same measure for RGML: ≤ 0.25. The same measure for VNNL: ≤ 0.25; for HFML: ≤ 0.25. In the case of VNSK, the enrichment ratio was ≤ 0.25.

Consider HGML, for which the enrichment ratio worked out at 21.6.

MVML: the enrichment ratio stood at 11.9. In the case of MVCL, the enrichment ratio was 4.31. The same measure for HIML: ≤ 0.25; for TGML: 12.2; for VNML: 14.6. As for MVPL, the enrichment ratio is ≤ 0.25. With NGML, the enrichment ratio is ≤ 0.25. The same measure for YQHI: ≤ 0.25; for FWLA: ≤ 0.25; for TCLH: 1.39.

Take SHYK: the enrichment ratio was ≤ 0.25. As for DMSQ, the enrichment ratio was ≤ 0.25. Take IDIQ: the enrichment ratio was ≤ 0.25. Take RRTP: the enrichment ratio was ≤ 0.25. The same measure for MAIN: ≤ 0.25; for GTWQ: ≤ 0.25.

As to EFQI, the enrichment ratio was ≤ 0.25.

Take GVML: the enrichment ratio amounted to 13.4. GYML: the enrichment ratio was ≤ 0.25. As for QGML, the enrichment ratio was found to be 6.23. Consider GTML, for which the enrichment ratio was determined as 12.6. The same measure for GCML: 3.33; for FGML: 22.9. Take PWML: the enrichment ratio was ≤ 0.25.

In the case of FGDL, the enrichment ratio was ≤ 0.25. The same measure for PVML: ≤ 0.25; for SCGR: ≤ 0.25. Turning to GTVR, the enrichment ratio was ≤ 0.25. The same measure for SFSS: ≤ 0.25; for VDHN: ≤ 0.25; for ILLE: ≤ 0.25. For the variant DHMC, the enrichment ratio was ≤ 0.25. The same measure for FYNT: ≤ 0.25. As to ANLF, the enrichment ratio amounted to 10.7. The same measure for KIQT: ≤ 0.25; for ISLD: ≤ 0.25; for ETRK: ≤ 0.25. The same measure for NGAM: ≤ 0.25. The same measure for QGAM: 13; for TGAM: 13.

On to QGWM, for which the enrichment ratio is 9.7.

For NHAM, the enrichment ratio is ≤ 0.25. The same measure for RGAM: ≤ 0.25; for THAM: 18.6; for SHAM: 8.88. In the case of VRAM, the enrichment ratio was ≤ 0.25. The same measure for SRAM: ≤ 0.25. As to TRAM, the enrichment ratio was 15.1.

FFAM: the enrichment ratio is ≤ 0.25. The same measure for EKVL: ≤ 0.25; for YQEF: ≤ 0.25.

In the case of KAPT, the enrichment ratio is ≤ 0.25. Take IGGQ: the enrichment ratio was ≤ 0.25. For the variant TFTM, the enrichment ratio was found to be 3.86. The same measure for GGAM: 18.2.

Turning to YHAM, the enrichment ratio is ≤ 0.25. The same measure for KDAM: ≤ 0.25; for NIAM: ≤ 0.25. The same measure for TDAM: 17.8; for TFGM: 1.64. In the case of LTAM, the enrichment ratio is ≤ 0.25. With TFAM, the enrichment ratio turned out to be 18.6. On to LYIW, for which the enrichment ratio was ≤ 0.25. The same measure for VRDS: ≤ 0.25; for ADMI: 12.7; for TKMI: 38.2. Regarding AYMI, the enrichment ratio is 0.272. The same measure for LTMI: 0.673; for AIMI: 5.72; for TDFA: ≤ 0.25. Turning to TDMI, the enrichment ratio came out at 27.6.

As for TKMG, the enrichment ratio was 7.64.

As to ADFA, the enrichment ratio was ≤ 0.25. Consider AKMD, for which the enrichment ratio is ≤ 0.25. As for AKMI, the enrichment ratio stood at 12.8. The same measure for PTMI: ≤ 0.25. The same measure for LVPL: ≤ 0.25; for PNNY: ≤ 0.25; for WLFH: ≤ 0.25. Consider PLHT, for which the enrichment ratio was ≤ 0.25.

In the case of QAAQ, the enrichment ratio was ≤ 0.25. The same measure for EGTK: ≤ 0.25; for APAS: ≤ 0.25.

As to ALRD, the enrichment ratio was ≤ 0.25.

ALMD: the enrichment ratio is ≤ 0.25. Take ALMI: the enrichment ratio came to 17.6. In the case of KDMK, the enrichment ratio is ≤ 0.25. The same measure for ATMI: 19.9; for LTMK: ≤ 0.25; for ATPA: ≤ 0.25. On to TDMK, for which the enrichment ratio was 11.7. Turning to ALMG, the enrichment ratio turned out to be 6.08. The same measure for ATYI: ≤ 0.25; for NVRS: ≤ 0.25; for HGKV: ≤ 0.25. The same measure for KGKP: ≤ 0.25; for NFLN: 0.688; for AFWR: ≤ 0.25. The same measure for ASTS: 9.85. For the variant ADLV, the enrichment ratio was found to be 8.2. As to ASFM, the enrichment ratio stood at 6.83. The same measure for NSLF: ≤ 0.25; for VRLC: ≤ 0.25; for ASLV: 18.7. The same measure for ASLM: 15.3. The same measure for ASHK: ≤ 0.25; for ASLF: 12.2; for KSLF: ≤ 0.25. In the case of ASNS, the enrichment ratio is ≤ 0.25. The same measure for ASLC: 16.7. The same measure for NIYP: ≤ 0.25; for LAFW: ≤ 0.25; for YYWT: ≤ 0.25. The same measure for ASTI: 13.9; for VRLL: ≤ 0.25. For ASWI, the enrichment ratio was determined as 2.59. The same measure for ASTQ: 3.55.

ASLK: the enrichment ratio amounted to 8.78. The same measure for ASLS: 10.2; for ASLA: 14.6; for ASTK: ≤ 0.25. The same measure for ASDK: ≤ 0.25; for ASLI: 12.7; for ASLL: 19.9. Regarding FNCT, the enrichment ratio was ≤ 0.25. The same measure for VWPK: ≤ 0.25. In the case of EMQV, the enrichment ratio is ≤ 0.25. For RTWK, the enrichment ratio is ≤ 0.25.

Turning to KHEA, the enrichment ratio was ≤ 0.25. The same measure for EWFR: ≤ 0.25; for ASMT: 12.

For the variant ASLY, the enrichment ratio is 13.9.

Turning to ASNT, the enrichment ratio is ≤ 0.25. The same measure for ASLT: 11.9; for ASFT: 1.36; for ASNY: ≤ 0.25. As for KSLY, the enrichment ratio was ≤ 0.25.

Regarding KSMT, the enrichment ratio is ≤ 0.25. On to KHPW, for which the enrichment ratio was ≤ 0.25. MQFI: the enrichment ratio turned out to be 0.491. With WDYP, the enrichment ratio is ≤ 0.25. The same measure for ATVW: 3.56.

The record behind these values is a collection of fitness landscapes (doi:10.1126/science.1257360).
